Measured values published in PubChem BioAssay (Tox21).
Inconclusive results are not listed. Unmarked numbers belong to inactive results. Calls come from the whole dose curve.

Biological target: Peroxisome proliferator-activated receptor gamma (Homo sapiens) (UniProt P37231)
Experiment: qHTS assay to identify small molecule antagonists of the peroxisome proliferator-activated receptor gamma (PPARg) signaling pathway (AID 743191); note: nearly all actives have a fitted effect of over 30% in size
Conditions: HEK293H PPARg-UAS-bla, beta-lactamase ratio, antagonist, 17 h; series mostly up to 62.6 µM; ratio activity, negative = inhibition: at the top concentration
Excerpt: U.S. Tox21 Program National Center for Advancing Translational Sciences [NCATS] NIH Chemical Genomics Center [NCGC] U.S. Environmental Protection Agency [EPA] National Institutes of Environmental Health Sciences [NIEHS] National Toxicology Program [NTP] U.S. Food and Drug Administration [FDA] Tox21 Assay Overview: The peroxisome proliferator-activated receptors (PPARs) are lipid-activated transcription factors of the nuclear receptor superfamily with three distinct subtypes namely PPAR alpha, PPAR delta (also called PPAR beta) and PPAR gamma (PPARg). All these subtypes heterodimerize with Retinoid X receptor (RXR) and these heterodimers regulate transcription of various genes. PPAR-gamma receptor (glitazone receptor) is involved in the regulation of glucose and lipid metabolism. To identify the compounds that inhibit PPAR-gamma signaling, GeneBLAzer PPAR gamma UAS-bla HEK293H cell line (Invitrogen, Carlsbad, CA, USA) containing a beta-lactamase reporter gene under control of an Upstream Activator Sequence (UAS) was used to screen the Tox21 compound library.
Tox21 Assay Protocol Summary: PPARg-bla cells were dispensed at 3000 cells/6uL/well in 1536-well black wall/clear bottom plates using a Multidrop Combi (Thermo Fisher Scientific, Waltham, MA) dispenser. After the assay plates were incubated at 37C and 5% CO2 for 5 h, 23 nL of compounds dissolved in DMSO, positive controls or DMSO only was transferred to the assay plate by a Pintool station (Kalypsys, San Diego, CA). The assay plates were incubated at 37C for 17 h. After 1 uL of LiveBLAzerTM B/G FRET substrate was added using a Bioraptr Flying Reagent Dispenser (FRD) workstation (Beckman Coulter, Indianapolis, IN, USA), the plates were incubated at room temperature for 1 h, and fluorescence intensity was measured by an Envision plate reader (PerkinElmer, Shelton, CT).
% is set by controls: 0 for no effect and ±100 for the full control effect.

Sequence of Peroxisome proliferator-activated receptor gamma (Homo sapiens) (P37231 whole entry, looked up): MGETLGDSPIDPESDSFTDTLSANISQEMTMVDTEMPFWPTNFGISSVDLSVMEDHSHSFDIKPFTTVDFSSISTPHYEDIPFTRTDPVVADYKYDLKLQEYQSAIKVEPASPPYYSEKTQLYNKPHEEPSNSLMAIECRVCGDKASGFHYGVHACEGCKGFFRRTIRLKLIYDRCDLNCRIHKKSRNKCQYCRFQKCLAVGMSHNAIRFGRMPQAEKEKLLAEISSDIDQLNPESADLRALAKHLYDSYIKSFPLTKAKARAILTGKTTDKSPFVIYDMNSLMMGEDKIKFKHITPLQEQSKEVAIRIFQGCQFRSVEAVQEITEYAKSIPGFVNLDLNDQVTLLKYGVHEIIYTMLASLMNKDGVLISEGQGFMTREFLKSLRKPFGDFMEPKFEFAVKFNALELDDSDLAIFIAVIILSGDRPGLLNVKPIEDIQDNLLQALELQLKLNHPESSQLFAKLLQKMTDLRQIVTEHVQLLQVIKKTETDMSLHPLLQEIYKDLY

| Compound | ratio activity, negative = inhibition |
| --- | --- |
| CCC(=O)c1ccc(Cl)cc1 | 15.4% |
| O=C(O)C(Br)(Br)Br | 9.28% |
| CC[C@@H](CO)NC(=O)[C@@H]1C=C2c3cccc4c3c(cn4C)C[C@H]2N(C)C1 | 10.8% |
| CCC(=O)OC1(c2ccccc2)CCN(C)CC1 | 3.16% [at 81.1 µM] |
| CCOC(=O)c1ncn2c1CN(C)C(=O)c1c(I)cccc1-2 | 12.8% |
| COP(=O)(O)OC | 15.5% [at 81.1 µM] |
| CN(CCO)CCO | -4.43% [at 81.1 µM] |
| CCOP(=O)(CN(CCO)CCO)OCC | -3.36% |
| NC(=O)CS(=O)C(c1ccccc1)c1ccccc1 (stereo not given) | -3.68% |
| CCC1(c2cccc(O)c2)CCCCN(C)C1 (stereo not given) | 8.74% |
| CC(C)(N)Cc1ccccc1Cl | -3.14% |
| CNC(=O)Oc1cc(C)c(N(C)C)c(C)c1 | -1.71% |
| CCOC(=O)C(SP(=S)(OC)OC)c1ccccc1 (stereo not given) | 21.1% |
| C=CC1(C)OC(=O)N(c2cc(Cl)cc(Cl)c2)C1=O (stereo not given) | 3.27% |
| C=CCN1CC[C@]23CCCC[C@H]2[C@H]1Cc1ccc(O)cc13 | -7.41% |
| CCN[C@H](C)Cc1cccc(C(F)(F)F)c1 | -0.727% [at 81.1 µM] |
| CC(=O)CN(CC(C)=O)N=O | -2.61% |
| ClCCCCCCCl | 7.7% |
| CCN(CC)C1CCCCC1 | -10.6% |
| CN(C)C(=O)Oc1cc(OC(=O)N(C)C)cc(C(O)CNC(C)(C)C)c1 (stereo not given) | -0.298% |

| Compound | ratio activity, negative = inhibition |
| --- | --- |
| Clc1nc(Cl)nc(Nc2ccccc2Cl)n1 | 19.4% |
| CN1C(=O)COc2c(C(=O)NC3CN4CCC3CC4)cc(Cl)cc21 (stereo not given) | -0.841% |
| CC(=NC#N)N(C)Cc1ccc(Cl)nc1 | 19.6% |
| NNC(N)=O | 3.95% [at 81.1 µM] |
| Clc1ccc(C(Cl)(Cl)Cl)cn1 | -4.29% |
| CCC(C)C(C)(COC(N)=O)COC(N)=O (stereo not given) | 11.9% |
| CCOC1Oc2ccc(OS(C)(=O)=O)cc2C1(C)C (stereo not given) | -5.66% |
| CCCC(C)(COC(N)=O)COC(N)=O | 2.46% |
| CCC(C)(C#N)N=NC(C)(C#N)CC (stereo not given) | 0.129% |
| CCOC(=O)N(C)N=O | 6.78% |
| O=c1[nH]oc2c1CCNC2 | 4.21% |
| CCOP(=S)(OCC)Oc1ccc(Cl)cc1Cl | 4.77% |
| CC(C)(N)Cc1ccc(Cl)cc1 | -22.7% |
| COC(=O)[C@@H](N)CCCN/C(N)=N/[N+](=O)[O-] | 16.2% |
| CC(Cl)(Cl)Cl | -0.611% |
| O=c1[nH]c2ccccc2n1C1CCNCC1 | 4.56% |
| COC[C@@H](NC(C)=O)C(=O)NCc1ccccc1 | 3.96% |
| CCN[C@@H](C)Cc1ccccc1 | 3.69% [at 81.1 µM] |
| CCNc1nc(Cl)nc(NC(C)(C)C)n1 | -15.7% |
| ClCC1CO1 (stereo not given) | 10.4% |
